Results reported in the supplement of paper PMC10037445.
The full ranking holds about 2,900 compounds; the median of “NF-kB SEAP reporter activity, fold change vs agonist alone” is about 0.99, and the highest 2% start at about 2.6. This is one part of a sample in which the highest values are shown more often than they occur.

What was measured:
RAW-Dual [1] = assay: NF-kB SEAP reporter activity, fold change vs agonist alone; cytotoxicity flag (confluency mask): cytotoxic (confluency <70% of control); higher = enhanced NF-kB activity
How it was run: (§1)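 After 50 nL of library stock was delivered by pin tool to RAW-Dual macrophages (50,000 cells/well, DMEM, 384-well plates), a PRR agonist was added 1 h later and the plates were kept at 37 °C, 5% CO2. Twenty hours later, IRF was read from supernatant by QuantiLuc luminescence and NF-κB by QuantiBlue absorbance at 620 nm. Reporter activity is stated as fold change over agonist-alone wells. Wells with IncuCyte confluency under 70% of agonist controls in both mask sets were counted as cytotoxic.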

RAW-Dual [2] = assay: NF-kB SEAP reporter activity, fold change vs agonist alone; higher = enhanced NF-kB activity
How it was run: as §1

RAW-Dual [3] = assay: NF-kB SEAP reporter activity, fold change vs agonist alone; cytotoxicity flag (confluency mask): not cytotoxic; higher = enhanced NF-kB activity
How it was run: as §1

[4] = agonist: ODN 1826 (TLR9) 0.5 ug/mL
[5] = agonist: Pam2CSK4 (TLR2/6) 0.1 ug/mL
[6] = agonist: Pam3CSK4 (TLR2/1) 0.1 ug/mL
[7] = library stock concentration (final ~1000-fold dilution): 10 mM, cytotoxicity flag (confluency mask): cytotoxic (confluency <70% of control), agonist: Imiquimod (TLR7) […]
[8] = library stock concentration (final ~1000-fold dilution): 10 mM, cytotoxicity flag (confluency mask): cytotoxic (confluency <70% of control), agonist: MPLA (TLR4) […]
[9] = library stock concentration (final ~1000-fold dilution): 10 mM, cytotoxicity flag (confluency mask): not cytotoxic, agonist: Imiquimod (TLR7) […]
[10] = library stock concentration (final ~1000-fold dilution): 10 mM, cytotoxicity flag (confluency mask): not cytotoxic, agonist: MPLA (TLR4) […]

Which results are given for `CN(C)CCCn1cc(C2=C(c3c[nH]c4ccccc34)C(=O)NC2=O)c2ccccc21` (library stock concentration (final ~1000-fold dilution): 10 mM)?
NF-kB SEAP reporter activity (RAW-Dual [1]; agonist: LPS (TLR4) 0.1 ug/mL): 0.346; NF-kB SEAP reporter activity (RAW-Dual [1]; [4]): 0.491; NF-kB SEAP reporter activity (RAW-Dual [1]; [5]): 0.833; NF-kB SEAP reporter activity (RAW-Dual [1]; [6]): 0.564

`COc1ccc2c(c1)c(C1=C(c3c[nH]c4ccccc34)C(=O)NC1=O)cn2CCCN(C)C` (library stock concentration (final ~1000-fold dilution): 10 mM) was tested. Which “NF-kB SEAP reporter activity” value (RAW-Dual [1]; agonist: LPS (TLR4) 0.1 ug/mL) did it give?
The value was 1.23.

What about the “NF-kB SEAP reporter activity” value (RAW-Dual [1]; [4]) of the same compound?
Its value is 0.346.

And the “NF-kB SEAP reporter activity” value (RAW-Dual [1]; [5])?
Its value is 1.25.

And the “NF-kB SEAP reporter activity” value (RAW-Dual [1]; [6])?
The value was 1.82.

For `CN(C)CCCn1cc(C2=C(c3c[nH]c4ccccc34)C(=O)NC2=O)c2ccccc21`, which “NF-kB SEAP reporter activity” value (RAW-Dual [2]; [7]) is on record?
Its value is 1.13.

What about the “NF-kB SEAP reporter activity” value (RAW-Dual [2]; [8]) of the same compound?
The value was 1.59.

Which “NF-kB SEAP reporter activity” value (RAW-Dual [3]; agonist: LPS (TLR4) 0.1 ug/mL) does the source give for `Cc1ncc(NC(=O)c2cccc(C(F)(F)F)c2)cc1-c1cnc(OC2CCOCC2)c(N2CCOCC2)c1` (library stock concentration (final ~1000-fold dilution): 10 mM) here?
Its value is 1.31.

What about the “NF-kB SEAP reporter activity” value (RAW-Dual [3]; [4]) of the same compound?
The value was 0.938.

What about the “NF-kB SEAP reporter activity” value (RAW-Dual [3]; [5]) of the same compound?
The value was 0.495.

What about the “NF-kB SEAP reporter activity” value (RAW-Dual [3]; [6]) of the same compound?
Its value is 0.711.

Which “NF-kB SEAP reporter activity” value (RAW-Dual [2]; [9]) does the source give for `Cc1ncc(NC(=O)c2cccc(C(F)(F)F)c2)cc1-c1cnc(OC2CCOCC2)c(N2CCOCC2)c1` here?
The value was 0.898.

And the “NF-kB SEAP reporter activity” value (RAW-Dual [2]; [10])?
Its value is 1.04.

How did the “NF-kB SEAP reporter activity” value (RAW-Dual [3]; agonist: LPS (TLR4) 0.1 ug/mL) turn out when `Cc1cc(C)c2c(c1)C(N(Cc1cc(C(F)(F)F)cc(C(F)(F)F)c1)c1nnn(C)n1)CCCN2CC1CCC(C(=O)O)CC1` (centres undefined) (library stock concentration (final ~1000-fold dilution): 10 mM) was run?
Its value is 0.632.

And the “NF-kB SEAP reporter activity” value (RAW-Dual [3]; [4])?
Its value is 0.635.

What about the “NF-kB SEAP reporter activity” value (RAW-Dual [3]; [5]) of the same compound?
Its value is 0.484.

And the “NF-kB SEAP reporter activity” value (RAW-Dual [3]; [6])?
The value was 0.444.

Which results are given for `Cc1cc(C)c2c(c1)C(N(Cc1cc(C(F)(F)F)cc(C(F)(F)F)c1)c1nnn(C)n1)CCCN2CC1CCC(C(=O)O)CC1` (centres undefined)?
NF-kB SEAP reporter activity (RAW-Dual [2]; [9]): 0.911; NF-kB SEAP reporter activity (RAW-Dual [2]; [10]): 1.14

`CC(C)CC(NC(=O)C(NC(=O)c1cccc(-c2ccccc2)n1)C(C)O)B(O)O` (centres undefined) (library stock concentration (final ~1000-fold dilution): 10 mM) was tested. Which “NF-kB SEAP reporter activity” value (RAW-Dual [3]; agonist: LPS (TLR4) 0.1 ug/mL) did it give?
Its value is 0.629.

And the “NF-kB SEAP reporter activity” value (RAW-Dual [3]; [4])?
Its value is 1.53.

And the “NF-kB SEAP reporter activity” value (RAW-Dual [3]; [5])?
The value was 0.976.

What about the “NF-kB SEAP reporter activity” value (RAW-Dual [3]; [6]) of the same compound?
Its value is 0.594.

With `CC(C)CC(NC(=O)C(NC(=O)c1cccc(-c2ccccc2)n1)C(C)O)B(O)O` (centres undefined) as the compound, how does the “NF-kB SEAP reporter activity” value (RAW-Dual [2]; [9]) read?
Its value is 2.29.

And the “NF-kB SEAP reporter activity” value (RAW-Dual [2]; [10])?
Its value is 0.997.

What does the source list for `CCOC(=O)/C=C/c1ccc(O)c(OC)c1`?
NF-kB SEAP reporter activity (RAW-Dual [2]; [9]): 1.08; NF-kB SEAP reporter activity (RAW-Dual [2]; [10]): 1.2

Which “NF-kB SEAP reporter activity” value (RAW-Dual [3]; agonist: LPS (TLR4) 0.1 ug/mL) does the source give for `CCOC(=O)/C=C/c1ccc(O)c(OC)c1` (library stock concentration (final ~1000-fold dilution): 10 mM) here?
The value was 0.998.

What about the “NF-kB SEAP reporter activity” value (RAW-Dual [3]; [4]) of the same compound?
Its value is 1.03.

What about the “NF-kB SEAP reporter activity” value (RAW-Dual [3]; [5]) of the same compound?
The value was 0.959.

And the “NF-kB SEAP reporter activity” value (RAW-Dual [3]; [6])?
Its value is 1.07.

With `COc1ncc(-c2ccc3nccc(-c4ccnnc4)c3c2)cc1NS(=O)(=O)c1ccc(F)cc1F` as the compound, how does the “NF-kB SEAP reporter activity” value (RAW-Dual [2]; [9]) read?
The value was 0.912.

And the “NF-kB SEAP reporter activity” value (RAW-Dual [2]; [10])?
Its value is 0.957.

`COc1cc2nccc(Oc3ccc(NC(=O)Nc4ccc(F)cc4F)c(F)c3)c2cc1OC` was tested. Which “NF-kB SEAP reporter activity” value (RAW-Dual [2]; [7]) did it give?
Its value is 0.799.

And the “NF-kB SEAP reporter activity” value (RAW-Dual [2]; [8])?
Its value is 0.975.

`COc1ncc(-c2ccc3nccc(-c4ccnnc4)c3c2)cc1NS(=O)(=O)c1ccc(F)cc1F` (library stock concentration (final ~1000-fold dilution): 10 mM) was tested. Which “NF-kB SEAP reporter activity” value (RAW-Dual [3]; agonist: LPS (TLR4) 0.1 ug/mL) did it give?
The value was 6.18.

What about the “NF-kB SEAP reporter activity” value (RAW-Dual [3]; [4]) of the same compound?
The value was 0.959.

And the “NF-kB SEAP reporter activity” value (RAW-Dual [3]; [5])?
Its value is 2.26.

And the “NF-kB SEAP reporter activity” value (RAW-Dual [3]; [6])?
Its value is 0.801.

For `COc1cc2nccc(Oc3ccc(NC(=O)Nc4ccc(F)cc4F)c(F)c3)c2cc1OC` (library stock concentration (final ~1000-fold dilution): 10 mM), which “NF-kB SEAP reporter activity” value (RAW-Dual [1]; agonist: LPS (TLR4) 0.1 ug/mL) is on record?
The value was 0.806.

And the “NF-kB SEAP reporter activity” value (RAW-Dual [1]; [4])?
Its value is 0.587.

What about the “NF-kB SEAP reporter activity” value (RAW-Dual [1]; [5]) of the same compound?
The value was 0.463.

And the “NF-kB SEAP reporter activity” value (RAW-Dual [1]; [6])?
Its value is 0.717.

`CC1CNCCCN1S(=O)(=O)c1cccc2cncc(F)c12.Cl.O.O` (centres undefined) was tested. Which “NF-kB SEAP reporter activity” value (RAW-Dual [2]; [9]) did it give?
The value was 1.01.

What about the “NF-kB SEAP reporter activity” value (RAW-Dual [2]; [10]) of the same compound?
Its value is 1.08.

For `CC1CNCCCN1S(=O)(=O)c1cccc2cncc(F)c12.Cl.O.O` (centres undefined) (library stock concentration (final ~1000-fold dilution): 10 mM), which “NF-kB SEAP reporter activity” value (RAW-Dual [3]; agonist: LPS (TLR4) 0.1 ug/mL) is on record?
Its value is 1.11.

What about the “NF-kB SEAP reporter activity” value (RAW-Dual [3]; [4]) of the same compound?
The value was 0.99.

What about the “NF-kB SEAP reporter activity” value (RAW-Dual [3]; [5]) of the same compound?
Its value is 1.27.

And the “NF-kB SEAP reporter activity” value (RAW-Dual [3]; [6])?
Its value is 1.5.

How did the “NF-kB SEAP reporter activity” value (RAW-Dual [2]; [10]) turn out when `COC(=O)NC(C(=O)N1CCCC1c1ncc(-c2ccc(-c3ccc(-c4cnc(C5CCCN5C(=O)C(NC(=O)OC)C(C)C)[nH]4)cc3)cc2)[nH]1)C(C)C.Cl.Cl` (centres undefined) was run?
The value was 1.76.

What does the source list for `COC(=O)NC(C(=O)N1CCCC1c1ncc(-c2ccc(-c3ccc(-c4cnc(C5CCCN5C(=O)C(NC(=O)OC)C(C)C)[nH]4)cc3)cc2)[nH]1)C(C)C.Cl.Cl` (centres undefined) (library stock concentration (final ~1000-fold dilution): 10 mM)?
NF-kB SEAP reporter activity (RAW-Dual [3]; agonist: LPS (TLR4) 0.1 ug/mL): 1.85; NF-kB SEAP reporter activity (RAW-Dual [3]; [4]): 0.91; NF-kB SEAP reporter activity (RAW-Dual [3]; [5]): 1.02; NF-kB SEAP reporter activity (RAW-Dual [3]; [6]): 0.606

How did the “NF-kB SEAP reporter activity” value (RAW-Dual [2]; [9]) turn out when `CC(C)CN(CC(O)C(Cc1ccccc1)NC(=O)OC1CCOC1)S(=O)(=O)c1ccc(N)cc1` (centres undefined) was run?
The value was 1.3.

And the “NF-kB SEAP reporter activity” value (RAW-Dual [2]; [10])?
The value was 1.6.

What does the source list for `CC(C)CN(CC(O)C(Cc1ccccc1)NC(=O)OC1CCOC1)S(=O)(=O)c1ccc(N)cc1` (centres undefined) (library stock concentration (final ~1000-fold dilution): 10 mM)?
NF-kB SEAP reporter activity (RAW-Dual [3]; agonist: LPS (TLR4) 0.1 ug/mL): 1.41; NF-kB SEAP reporter activity (RAW-Dual [3]; [4]): 1.74; NF-kB SEAP reporter activity (RAW-Dual [3]; [5]): 1.45; NF-kB SEAP reporter activity (RAW-Dual [3]; [6]): 1.32

Which “NF-kB SEAP reporter activity” value (RAW-Dual [3]; agonist: LPS (TLR4) 0.1 ug/mL) does the source give for `CC1CCOC2Cn3cc(C(=O)NCc4ccc(F)cc4F)c(=O)c(O)c3C(=O)N12` (centres undefined) (library stock concentration (final ~1000-fold dilution): 10 mM) here?
Its value is 0.989.

What about the “NF-kB SEAP reporter activity” value (RAW-Dual [3]; [4]) of the same compound?
Its value is 0.999.

And the “NF-kB SEAP reporter activity” value (RAW-Dual [3]; [5])?
Its value is 1.09.

And the “NF-kB SEAP reporter activity” value (RAW-Dual [3]; [6])?
Its value is 0.921.

Which results are given for `CC1CCOC2Cn3cc(C(=O)NCc4ccc(F)cc4F)c(=O)c(O)c3C(=O)N12` (centres undefined) (library stock concentration (final ~1000-fold dilution): 2 mM)?
NF-kB SEAP reporter activity (RAW-Dual [3]; agonist: LPS (TLR4) 0.1 ug/mL): 1.23; NF-kB SEAP reporter activity (RAW-Dual [3]; [4]): 0.967; NF-kB SEAP reporter activity (RAW-Dual [3]; [5]): 0.958; NF-kB SEAP reporter activity (RAW-Dual [3]; [6]): 0.873

For `CC1CCOC2Cn3cc(C(=O)NCc4ccc(F)cc4F)c(=O)c(O)c3C(=O)N12` (centres undefined), which “NF-kB SEAP reporter activity” value (RAW-Dual [2]; library stock concentration (final ~1000-fold dilution): 2 mM, cytotoxicity flag (confluency mask): not cytotoxic, agonist: MPLA (TLR4) […]) is on record?
Its value is 0.994.

What about the “NF-kB SEAP reporter activity” value (RAW-Dual [2]; [9]) of the same compound?
Its value is 1.18.

What about the “NF-kB SEAP reporter activity” value (RAW-Dual [2]; [10]) of the same compound?
The value was 0.999.
